Laboratory results: PubChem BioAssay AID1347431 (National Center for Advancing Translational Sciences (NCATS), 2020)
Fewer than 10 of roughly 1,200 compounds were called active. Calls follow the shape of the dose curve; as a rule, active = well fitted curve in the direction sought with a large enough effect; inconclusive = small, poorly fitted or top-dose-only effect, or another doubt; inactive = no such curve, though single readings can be large or run the other way. Only a sample is shown.

Assay: Confirmatory qHTS assay for inhibitors of Activation Induced Cytidine Deaminase (AID): UDG signals; also: 0% is about no effect
Conditions: UDG coupled enzyme activity counter-screen; series mostly up to 115 µM; activity change, negative = inhibition: at the top concentration
From the text: Assay Provider (PI) Patricia Gearhart Ph.D.
National Institute on Aging
National Institute of Health (NIH), Bethesda, MD
Assay Provider (PI) Rahul Kohli Ph.D.
Perelman School of Medicine
University of Pennsylvania, Philadelphia, PA
Activation-Induced Deaminase (AID) is a cytosine deaminase which converts cytosine into uracil within stretches of ssDNA. The presence of uracil in DNA initiates a cascade of mutagenic DNA repair to introduce point mutations and DNA double strand breaks. Specific targeting of AID to the immunoglobulin heavy chain loci (Igh) promotes mutagenesis in the antibody variable region for somatic hypermutation (SHM) or switch regions leading to class switch recombination (CSR). However, AID also plays a role in accumulating unnecessary mutations across the genome. Mis-targeting of AID results in the initiation of tumor development and leads to greater drug resistance among cancer cells when continually expressed. To identify an AID inhibitor, a small molecule library will be screened in collaboration with NCATS core facility at NIH. To confirm biological function, inhibitors will be examined in an in vitro murine B-cell activation assay and subsequent secondary validation screens. Top molecules will be further screened to identify inhibitory efficacy against a wild type primary splenocytes assay. Using these approaches, we hope to identify a small molecule with great efficacy and low toxicity for use as a molecular probe to further characterize AID's intricacies, or even as a therapeutic.
A FRET based analysis of cytosine deamination, was developed to identify potential inhibitors of AID catalytic activity. This screen has two signal output, Read 1 evaluates the AID inhibition response. The second readout (Read 2) evaluates UDG response and is uses as a counterscreen to exclude false positive inhibitors. Inhibition in AID and inactivity in the UDG signal is the desired outcome for this assay.
SEQUENCE No. (e.g., 1, 2, 3, etc.); […] (e.g., Cells, Incubation, Reagent, etc.); VALUE; DESCRIPTION
1a; Reagent; 3 uL; [4/3x] 1 uM AID/2.67 U/mL UDG
1b; Reagent; 3 uL; 2 U/mL UDG
1c; Reagent; 3 uL; 1 uM AID
2a; Compound; 46 nL; Follow-up plates (0.64 uM - 10 mM)
2b; Control; 46 nL; ATA ([…] - 10 mM)
3; Time; 10 min; incubation at room temperature
5; Time; 4 hr; incubation at room temperature
6; Reagent; 4 uL; [2x] 250 mM NaOH
7; Time; 15 sec; centrifuge at 1000 rpm
8; Time; 30 min; incubation at room temperature
9a; Detection; fluorescence (Read 1: AID); EnVision (PerkinElmer) plate reader, 540 excitation and 590 emission filters
9b; Detection; fluorescence (Read 2: UDG); EnVision (PerkinElmer) plate reader, 560 excitation and 665 emission filters
NOTES (numbers refer to sequence above)
1a; Reagents were dispensed in a medium-binding black solid-bottom Greiner plates (789176F) using a BioRptr liquid dispenser. Dispense 3 uL of [4/3x] 1 uM AID (provided by Kohli lab) and [4/3x] 2 U/mL UDG (NEB M0280L) into columns 1, 2, 5 to 48.
1b; Dispense 3 uL of [4/3x] 2 U/mL UDG into column 3.
1c; Dispense 3 uL of [4/3x] 1 uM AID into column 4.
2a; Compound (7-points [uM]: 0.64; 3.2; 16; 80; 400; 2,000; 10,000; […]) double pin-transferred (Dip Factor = 2) using the Kalypsys (Wako USA) pintool equipped with a 1536 pinhead for a final concentration range of 7.32 nM - 114 uM.
2b; 10 mM Aurintricarboxylic Acid (Sigma A1895) (ATA, 8-point, n = 2, 1:2.5 dilution in column 2) double pin-transferred (Dip Factor = 2) using the Kalypsys (Wako USA) pintool equipped with a 1536 pinhead for a [final] range of 186 nM - 114 uM.
3; Room temperature incubation.
4; Dispense 1 uL of substrate mixture from the Kohli lab [4x] […] DJC20 and [4x] 250 nM DJC23 into columns 1 to 48 .
5; Room temperature incubation.
6; Dispense 4 uL of substrate mixture [2x] 250 mM NaOH into columns 1 to 48.
7; Centrifugation step to remove bubbles.
8; Room temperature incubation
9a; Fluorescence signal (column label AID) was read using the EnVision plate reader. […]

| SMILES | activity change, negative = inhibition |
| --- | --- |
| CCN1CCN(c2cc(C)c3cc(NC(=O)/C=C/c4cccc(Cl)c4)ccc3n2)CC1 | 2.14% (inactive) |
| CCOc1ccc(Nc2sc(C(=O)c3ccc(F)cc3)c(N)c2S(=O)(=O)c2ccc(C)cc2)cc1 | -3.57% (inactive) |
| CCc1ccccc1N(C)C(=O)c1sc2nc3n(c(=O)c2c1C)CCCCC3 | 1.65% (inactive) |
| COc1ccc(CNC(=O)c2cnn3c(C)c(Cc4c(F)cccc4Cl)c(C)nc23)cc1 | -1.61% (inactive) |
| COc1ccc(C(=O)c2cn(Cc3ccccc3F)c3ccc(F)cc3c2=O)cc1 | -4.88% (inactive) |
| CCCCCCSc1nc(N)c2c3c(sc2n1)CCCC3C (stereo not given) | -13.7% (inactive) |
| Cc1nc2c(C(=O)NCCc3ccc(Cl)cc3)cnn2c(C)c1Cc1ccc(F)cc1 | -12.3% (inactive) |
| Cc1cccc(N2C(=O)N(CC(=O)C(C)(C)C)c3ccccc3S2(=O)=O)c1C | 2.18% (inactive) |
| COc1ccccc1OCCn1c(C(C)Oc2ccccc2)nc2ccccc21 (stereo not given) | -7.15% (inactive) |
| CCOc1ccccc1NC(=O)CN1C(=O)CC(c2ccc(OC)c(OC)c2)Sc2ccccc21 (stereo not given) | -2.93% (inactive) |
| CCC(C(=O)N1CCN(c2cc(C)ccc2C)CC1)n1nc(C)n2c(cc3occc32)c1=O (stereo not given) | -15% (inactive) |
| COc1ccc(-n2c(Cc3ccccc3)nnc2SCc2nc(-c3ccccc3C)no2)cc1 | -23.7% (inactive) |
| COc1ccc(N2C(=O)CSC23C(=O)N(Cc2cccc(C(F)(F)F)c2)c2ccccc23)cc1 (stereo not given) | -6.88% (inactive) |
| Cc1nc2cc(-c3ccccc3)nn2c(C)c1CCC(=O)N1CCN(c2ccc(F)cc2)CC1 | -8.14% (inactive) |
| COc1ccc(C)cc1N(C)C(=O)c1sc2nc3n(c(=O)c2c1C)CCCCC3 | 1.37% (inactive) |
| Cc1oc(-c2ccccc2Cl)nc1CS(=O)CC(=O)N1CCN(c2cccc(C(F)(F)F)c2)CC1 (stereo not given) | 1.61% (inactive) |
| Cc1ccc2onc(CC(=O)N3CCN(c4cc(Cl)ccc4C)CC3)c2c1 | -3.38% (inactive) |
| CCn1cc(C(=O)NCCc2ccc(OC)c(OC)c2)c(=O)c2cc(S(=O)(=O)N(C)C3CCCCC3)ccc21 | -16% (inactive) |
| CC(C)c1ccc(NC(=O)c2ccc3c(O)c(S(=O)(=O)c4ccccc4)c(=O)[nH]c3c2)cc1 | 1.07% (inactive) |
| CCn1cc(S(=O)(=O)c2ccc(C)cc2C)c(=O)c2cc(F)c(N3CCCC3)cc21 | 0.779% (inactive) |
| Cc1cccc(CNC(=O)c2oc3c(c2C)-c2nn(Cc4ccccc4Cl)cc2CC3)c1 | 6.73% (inactive) |
| COc1ccc(N2CCN(C(=O)c3cc4c(-c5ccccc5F)nn(C)c4s3)CC2)cc1 | -2.54% (inactive) |
| CCc1cccc(-n2c(C)nc3c(cnn3-c3ccc(Cl)cc3)c2=O)c1 | 2.34% (inactive) |

| SMILES | activity change, negative = inhibition |
| --- | --- |
| CCOc1ccc(-c2nc(CSCC(=O)N3CCN(c4cccc(C(F)(F)F)c4)CC3)c(C)o2)cc1 | -17.8% (inactive) |
| Cc1ccc(-n2ncc(C(=O)NCCc3ccccc3)c2C2CCN(C(=O)OC(C)(C)C)CC2)c(C)c1 | -6.03% (inactive) |
| CCn1cc(C(=O)NCCc2ccc(OC)c(OC)c2)c(=O)c2cc(S(=O)(=O)N3CCC(C)CC3)ccc21 | -8.81% (inactive) |
| COc1cc2nc(NC(=O)c3ccc(S(=O)(=O)N4CCc5ccccc54)cc3)sc2cc1OC | 3.33% (inactive) |
| Cc1ccc2oc(C(=O)NCC(c3ccc(Cl)cc3)N3CCOCC3)c(C)c2c1 (stereo not given) | -1.52% (inactive) |
| N=c1n(CCN2CCCCC2)c2ccccc2n1CC(O)COc1ccc(Cl)cc1Cl (stereo not given) | -4.14% (inactive) |
| CCCCN(CC)CCNC(=O)c1cc2c(=O)oc3ccc(C)cc3c2s1 | 3.87% (inactive) |
| O=C(Nc1ccc(F)cc1F)c1ccc2c(O)c(S(=O)(=O)c3ccc(Cl)cc3)c(=O)[nH]c2c1 | 6.68% (inactive) |
| CCC(C(=O)Nc1cc(Cl)ccc1OC)n1nc(-c2ccccc2)ccc1=O (stereo not given) | 0.722% (inactive) |
| CCCNC(=O)c1cnn2c(C)c(Cc3c(C)cc(C)cc3C)c(C)nc12 | -0.105% (inactive) |
| CCc1ccc(NC(=O)CSc2nccn2-c2cccc(C)c2C)cc1 | -12.7% (inactive) |
| Cc1c(Cl)cccc1-n1ncc(C(=O)NCc2cccs2)c1C1CCN(C(=O)OC(C)(C)C)CC1 | -10.8% (inactive) |
| Cc1nc2ccccc2n1CCc1nc2c3ccccc3nc(SCC(=O)Nc3ccc(C(C)C)cc3)n2n1 | -1.98% (inactive) |
| COc1ccc(NC(=O)c2c(NC(=O)c3ccc(Br)cc3)sc3c2CCCC3)cc1 | -4.81% (inactive) |
| Cc1ccccc1Cc1c(C)nc2nc(SCC(=O)NCCc3ccc(Cl)cc3)nn2c1C | -12.4% (inactive) |
| COCCCNC(=O)c1oc2c(c1C)-c1nn(Cc3cccc(Cl)c3)cc1CC2 | -14.6% (inactive) |
| Cc1cccc(-n2c3nc(=O)[nH]c(=O)c-3cc3ccc(Cl)cc32)c1C | -6.3% (inactive) |
| Cc1cc(N)c(-n2cc3c(c2-c2ccc(Br)cc2)c(=O)n(C)c(=O)n3C)cc1C | -5.86% (inactive) |
| Cc1cccc(Cn2nnc3c(=O)[nH]c(C4CCCN(C(=O)c5ccc(C(C)(C)C)cc5)C4)nc32)c1 (stereo not given) | -5.24% (inactive) |
| COc1ccc(CCN2CCC(CNC(=O)c3cnn(-c4cccc(Cl)c4)c3C3CCN(C(=O)OC(C)(C)C)CC3)CC2)cc1 | -5.53% (inactive) |
| COc1cc(NC(=O)CCc2c(C)nc3c4c(C)cc(C)nc4nn3c2C)cc(OC)c1 | 3.35% (inactive) |
| CCOC(=O)c1ccc(-c2ccc(/C=C(\C#N)c3nc4ccc(C)cc4[nH]3)o2)cc1 | -7.54% (inactive) |
